IL-1B inflam inh – inhibitors of inflammasome signaling (IL-1 beta secretion); THP-1 LPS/ATP IL-1B secretion, AlphaLISA, 16 h; active compounds read low; activity change, % at 57.5 µM; AID 743279; actives 4.7% (n = 360,000); in the data active means activity change below about -50%; inconclusive means mostly about -30% to -49%; further: on the % scale 0 is the no-effect control and ±100 the full control effect
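THP-1 cells pretreated 1 hr with compounds (up to 57.5 uM final), then stimulated with LPS (250 ng/mL final) plus ATP (1.25 mM final); secreted IL-1B measured by AlphaLISA after 16 hr, decreased signal indicating inhibition.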
TGFb SMAD3 inh – TGF-b pathway inhibition; HepG2 CAGA-GFP TGF-b/SMAD3 reporter, GFP fluorescence, 18 h; TGF-beta stimulated, 500 pg/mL final; Potency, µM (doses to about 46.1 µM), for inactives: at the top dose activity, negative = inhibition, most hits filed as inhibitors; actives 1.2% (n = 410,000); AID 588855; further: potency means the concentration at half of the fitted maximal effect; on the % scale 0 is the no-effect control and ±100 the full control effect; nearly all actives have a fitted effect of over 65% in size
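Smad-responsive CAGA-GFP expression was quantified in HEPG2 cells exposed to compounds and 500 pg/mL final TGF-beta for 18 h at 37 degrees C; unstimulated wells defined full inhibition.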
HepG2 viability – counter-screen for TGF-b inhibitors: cytotoxicity in HepG2 cells. HepG2 CAGA-GFP viability, ATP luminescence, 18 h. Potency, µM (series often up to 46.1 µM), inactives show at the highest dose activity change, negative = cytotoxicity, most hits filed as cytotoxic. actives 0.76% (n = 410,000); further: potency means the concentration at half of the fitted maximal effect
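CellTiter-Glo luminescence gave cytotoxicity after 18 hours at 37 degrees C. The cells were HepG2 CAGA-GFP in 1% FBS DMEM, stimulated with 500 pg/mL TGF-beta after compound addition. %Activity was normalised to no-cell wells (complete cell-killing) and DMSO (no toxicity), and curves were fitted and classified.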
S-ASM inh – blocks human secretory acid sphingomyelinase. P17405. placental ASM, HMU-PC fluorogenic substrate, 60 min. Potency, µM (highest dose often 57.5 µM), inactives show top-dose activity change, negative = inhibition, hits mostly inhibitors. actives 0.006% (n = 340,000). AID 504937; further: potency means the concentration at half of the fitted maximal effect
Target sequence (P17405 47-631 limits assumed): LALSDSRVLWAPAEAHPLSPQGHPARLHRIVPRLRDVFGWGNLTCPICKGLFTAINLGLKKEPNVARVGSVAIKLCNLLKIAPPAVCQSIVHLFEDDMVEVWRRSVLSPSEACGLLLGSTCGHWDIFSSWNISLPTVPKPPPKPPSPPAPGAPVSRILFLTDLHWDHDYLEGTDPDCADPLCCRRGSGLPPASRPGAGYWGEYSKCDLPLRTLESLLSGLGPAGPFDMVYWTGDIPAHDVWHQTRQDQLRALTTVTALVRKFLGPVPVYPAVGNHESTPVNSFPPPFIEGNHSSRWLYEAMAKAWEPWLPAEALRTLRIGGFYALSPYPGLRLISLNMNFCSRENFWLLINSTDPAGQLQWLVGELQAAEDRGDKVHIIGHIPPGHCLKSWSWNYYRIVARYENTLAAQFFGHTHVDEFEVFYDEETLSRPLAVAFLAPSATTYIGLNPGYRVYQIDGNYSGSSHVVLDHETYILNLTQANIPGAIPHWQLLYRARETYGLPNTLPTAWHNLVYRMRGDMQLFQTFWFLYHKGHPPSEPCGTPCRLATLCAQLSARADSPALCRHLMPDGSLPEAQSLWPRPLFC
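Human placenta-derived ASM preincubated with compound 10 min at room temperature, then reacted with 9 uM (final) fluorogenic HMU-PC substrate for 60 min at 37 C. Stop solution raises pH to 10; fluorescence read at Ex 386/Em 447 nm.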
DT40 TDP1 no CPT – qHTS for Inhibitors of human tyrosyl-DNA phosphodiesterase 1 (TDP1): qHTS in cells in absence of CPT. DT40 Tdp1-/- hTDP1 cells, no CPT, ATP luminescence, 48 h. Potency, µM (highest dose often 46.2 µM), without a hit: at the top dose activity change, negative = growth inhibition, usual class: inhibitors. actives 15% (n = 420,000); further: potency means the concentration at half of the fitted maximal effect; on the % scale 0 is the no-effect control and ±100 the full control effect; nearly all actives have a fitted effect of over 55% in size
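Stably hTDP1-transfected Tdp1-null chicken DT40 cells were treated with library compounds minus camptothecin and grown for at least 48 hr at 37 °C, after which cellular ATP was quantified by luminescence.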
DT40 TDP1 CPT – growth inhibition of DT40 Tdp1-/-;hTDP1 cells with camptothecin (screen for TDP1 inhibitors). Potency, µM (top dose mostly 46.2 µM), without a hit: top-dose activity change, negative = growth inhibition, actives largely listed as inhibitors. actives 12% (n = 420,000). chicken DT40 Tdp1-/-;hTDP1 cells + 20 nM CPT, ATP luminescence, 48 h; further: potency means the concentration at half of the fitted maximal effect; on the % scale 0 is the no-effect control and ±100 the full control effect; nearly all actives have a fitted effect of over 55% in size
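Chicken DT40 Tdp1-/- cells stably complemented with human TDP1 were seeded at 400 cells/well in medium containing 20 nM camptothecin, exposed to pin-transferred compounds, and grown at 37 °C for at least 48 hr. Viability was read as ATP luminescence.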
* marks the source's active call; other numbers are inactive results; u = inconclusive; x = no result given. A selection: hits, their analogues and other compounds. The true share with any hit is near 19%. Unless noted, the call rests on the fitted dose curve; in most records, active means well fitted curve in the direction sought with a large enough effect; inconclusive means small, poorly fitted or top-dose-only effect, or another doubt; inactive means no such curve, though single readings can be large; an effect the other way counts as inactive or inconclusive.

SMILES	IL-1B inflam inh	TGFb SMAD3 inh	HepG2 viability	S-ASM inh	DT40 TDP1 no CPT	DT40 TDP1 CPT
COc1cc(NC(=O)c2cc(-c3cccnc3)nc3ccc(Br)cc23)cc(OC)c1	8	4%	-27%	-5%	21µM*	u
Cc1ccc(Cn2cc(/C=N/NC(=O)Cc3nnc(NC(=O)c4ccc(C)cc4)s3)c3ccccc32)cc1	-17	-27%	3%	-8%	6.5µM*	12µM*
Cn1c(=O)n(C)c2cc(NC(=O)c3ccccc3NS(C)(=O)=O)ccc21	41	26%	-37%	0%	2%	11%
O=C(OCC(=O)N1CCCC1=O)c1ccc(Cl)cc1[N+](=O)[O-]	8	-23%	-20%	-2%	-1%	16%
COc1ccccc1CN1CCNC(=O)C1CC(=O)N(C)Cc1nc(C)cs1 (configuration not stated)	5	3%	2%	7%	-21%	-8%
CS(=O)(=O)c1cccc(-c2nnc(NC(=O)c3ccc4c(c3)OCCO4)o2)c1	x	-1%	-15%	x	u	u
CCOc1ccc(NS(=O)(=O)c2ccc(C(=O)N3CCCCC3)cc2)cc1	32	0%	-14%	0%	13µM*	15µM*
COc1ccc(N=C2S/C(=C\c3ccc(Cl)c([N+](=O)[O-])c3)C(=O)N2CCN(C)C)cc1	-61*	u	-133%	-21%	16µM*	21µM*
Cc1cc(C)cc(Nc2nc(-c3ccc(S(=O)(=O)N4CCCC4)cc3)cs2)c1	u	-28%	-9%	134%	7.3µM*	8.2µM*
Cc1ccc(Cl)cc1N1CCN(C(=O)COc2cc(=O)n(C)c3ccccc23)CC1	x	u	-37%	x	23µM*	u
O=S(=O)(Nc1ccccc1)c1ccc(-c2cnc(C3CC3)o2)cc1	9	u	-47%	-5%	2.3µM*	3.7µM*
NC(=S)N/N=C/c1ccc(/C=N/NC(N)=S)cc1	35	-1%	11%	10%	0%	u
Cc1ccc(S(=O)(=O)N/N=C/c2cccc3nccnc23)cc1	5	-29%	-41%	1%	15µM*	13µM*
CC1CCN(S(=O)(=O)c2ccc3c(c2)c(=O)c(C(=O)NC(C)c2ccccc2)cn3C)CC1 (configuration not stated)	x	-1%	-23%	x	23µM*	u
O=c1[nH]c(=O)n(Cc2ccco2)c2c1C(C(F)(F)F)(C(F)(F)F)N=C(CCc1ccccc1)N2	u	-26%	-25%	-2%	u	18µM*
CC(C)(C)OC(=O)[C@H](Cc1ccccc1)NC(=O)c1nc[nH]c1C(=O)NC1CCN(C(=O)OC(C)(C)C)CC1	-6	u	-117%	-10%	16µM*	23µM*
Cc1ccc2[nH]c(=O)c(CN(CCCN(C)C)C(=O)Nc3ccc(F)cc3)cc2c1	0	0%	-10%	1%	13µM*	u
O=C1NC[C@H](Cc2ccc(O)cc2)N(CCc2cccc(F)c2)C1=O	-19	x	x	x	-17%	-10%
CCOC(=O)c1c(C)[nH]c(C(=O)Cn2c(=O)c3c(ncn3CC)n(Cc3ccccc3)c2=O)c1C	-10	0%	9%	-12%	u	26µM*
